ChEMBL document CHEMBL3988442, “University of Dundee, Small-Polar-MMV Screening Library” (2021)
Screen size: about 48,000 compounds; about 13,000 (27%) showed an effect of 50% or more. Some of the results follow.

Test system: Wolbachia pipientis
Experiment: Anti-Wolbachia Cell-Based Screen
Assay type: functional
Design: scale not given: in the data most compounds retested in dose-response had high values
Settings: 5 µM

With `CC[C@@]1(O)CCN(C(=O)c2ccoc2)C[C@H]1O` as the compound, how does the “Percent Effect” value read?
Its value is -13.59%.

For `CCCc1nc(C(=O)NCCCn2nnc3ccccc32)cs1`, which “Percent Effect” value is on record?
Its value is 3.085%.

With `Cn1cccc1CN1CCc2c(nc(-c3ccccn3)[nH]c2=O)C1` as the compound, how does the “Percent Effect” value read?
Its value is 114.7%.

With `CCCN1CCC(N(Cc2ncc(C)o2)C(C)=O)C1` (centres undefined) as the compound, how does the “Percent Effect” value read?
Its value is 4.824%.

For `CCc1cnc(CN2CCCC2c2noc(C3CC3)n2)o1` (centres undefined), which “Percent Effect” value is on record?
The value was 2.963%.

`Cc1ccc(CN2CCCn3nnc(COCCN(C)C)c3C2)s1.O=C(O)C(F)(F)F.O=C(O)C(F)(F)F` was tested. Which “Percent Effect” value did it give?
Its value is -14.16%.

For `Cc1nccn1C1CCCN(C(=O)COCC(F)(F)F)C1` (centres undefined), which “Percent Effect” value is on record?
Its value is 9.036%.

With `CC(C)Cc1noc(CNc2cc3c(cc2Cl)OCCCO3)n1` as the compound, how does the “Percent Effect” value read?
Its value is 11.73%.

How did the “Percent Effect” value turn out when `COc1ccccc1C(NC(=O)C1CCC1)c1noc(C)n1` (centres undefined) was run?
Its value is -10.07%.

For `Cc1cccc(-c2nc(CNC3CCc4nc(C)nn4C3)no2)c1` (centres undefined), which “Percent Effect” value is on record?
Its value is 111%.

How did the “Percent Effect” value turn out when `CCCN(C(=O)c1ccncc1)c1nc2c(s1)CCc1c-2cnn1C` was run?
Its value is 62.27%.

Which “Percent Effect” value does the source give for `CCN(CC)S(=O)(=O)CCNc1ncnc2cc(F)c(F)cc12` here?
Its value is 0.3954%.

How did the “Percent Effect” value turn out when `Cn1cc(C2CCCN2C(=O)c2cnc(C3CC3)s2)cn1` (centres undefined) was run?
Its value is 90.11%.

`Cc1ccc(CN2CCCC(c3nnc(CN4CCCCC4)n3C)C2)s1` (centres undefined) was tested. Which “Percent Effect” value did it give?
Its value is 9.152%.

How did the “Percent Effect” value turn out when `CCOCCN1CCC(c2cncc(C)n2)CC1` was run?
The value was 133%.

`O=C(Nc1ccccc1)c1ccc(NCc2nccs2)nn1` was tested. Which “Percent Effect” value did it give?
Its value is 3.378%.

`CNc1ccc(C)cc1C(=O)N[C@H]1C[C@H]2CN(C)CCN2C1` was tested. Which “Percent Effect” value did it give?
The value was 9.233%.

`Fc1ccccc1CN1CCCC2(CCN(c3ncccn3)CC2)C1.O=C(O)C(F)(F)F` was tested. Which “Percent Effect” value did it give?
Its value is 3.614%.

How did the “Percent Effect” value turn out when `O=C(C1CCC1)N1CCCn2nc(CNc3ncccn3)cc2C1` was run?
Its value is 131.9%.

`CN(CCCO)c1nc(-c2ccc(C(N)=O)cc2)nc2c1CCNC2` was tested. Which “Percent Effect” value did it give?
Its value is 101.5%.

`Cc1cc(CN2CCN(CC(=O)NC3(C#N)CCCCC3)CC2)on1` was tested. Which “Percent Effect” value did it give?
Its value is 3.175%.

How did the “Percent Effect” value turn out when `NC(=O)C1CN(C(=O)Nc2ccccc2N2CCCCCC2)CCO1` (centres undefined) was run?
The value was 3.966%.

`CCN(C(=O)Cc1ccc(NC(=O)NC2CC2)cc1)c1ccccc1` was tested. Which “Percent Effect” value did it give?
The value was -0.9902%.

How did the “Percent Effect” value turn out when `CC(C)c1cc(CNC(=O)N2CCC(Cc3cnn(C)c3)C2)on1` (centres undefined) was run?
The value was 2.959%.

For `Cc1ccc(CCC(=O)N2CCOCC2)cc1Cl`, which “Percent Effect” value is on record?
The value was -2.511%.

With `CCn1nc(C)c(CNC(=O)NCC(C)(O)c2ccco2)c1C` (centres undefined) as the compound, how does the “Percent Effect” value read?
The value was -13.65%.

How did the “Percent Effect” value turn out when `O=C(c1cnc(NCc2sccc2Br)c(Cl)c1)N1CCCCC1` was run?
Its value is -7.953%.

With `CC(C)c1cc(CNC(=O)NCc2cccc(N3CC=CC3)c2)on1` as the compound, how does the “Percent Effect” value read?
Its value is 1.94%.

`CCN1CC[C@@]2(C(=O)N3CCOCC3)CCN(S(=O)(=O)CC)CC[C@@H]12.O=C(O)C(F)(F)F` was tested. Which “Percent Effect” value did it give?
Its value is -35.9%.

Which “Percent Effect” value does the source give for `Cc1ccc(Sc2ccc(N3CCC(C(=O)O)CC3)nn2)cc1` here?
Its value is 6.07%.

`COc1cccc(-c2csc(Cn3ccc(=O)[nH]c3=O)n2)c1` was tested. Which “Percent Effect” value did it give?
Its value is -10.2%.

`Cc1cc(C)nc(N2CCC(c3cccc(CCC(=O)O)n3)CC2)n1` was tested. Which “Percent Effect” value did it give?
The value was 80.96%.

For `CNc1nc(C(=O)N2C[C@H]3CC[C@@H]2CN(S(C)(=O)=O)C3)cs1`, which “Percent Effect” value is on record?
Its value is -0.32%.

How did the “Percent Effect” value turn out when `CCn1cnc(NC(=O)N2CCC(c3ccc(F)cc3)C2)n1` (centres undefined) was run?
Its value is -5.373%.

With `Nc1nc2c(c(NC(=O)Nc3cccc(Cl)c3)n1)CCCC2` as the compound, how does the “Percent Effect” value read?
The value was 7.303%.

For `Cc1ccc2c(c1)C1(CCN(C(=O)C3CC3)CC1)CC2N1CCOCC1.O=C(O)C(F)(F)F` (centres undefined), which “Percent Effect” value is on record?
The value was 4.954%.

How did the “Percent Effect” value turn out when `Cc1noc(C)c1CN(C)c1nccc(C(F)(F)F)n1` was run?
The value was -2.519%.

With `CC(C)n1cnc2c1C(C(=O)N(C)C)N(Cc1ccccc1)CC2.O=C(O)C(F)(F)F` (centres undefined) as the compound, how does the “Percent Effect” value read?
Its value is -8.577%.

Which “Percent Effect” value does the source give for `Cc1cnn(C2CCCN(C(=O)Cc3ccc(-n4cccn4)cc3)C2)c1` (centres undefined) here?
Its value is -1.818%.

With `COCCN(C)c1nc(-c2ccncc2)nc2c1CCN(C(C)=O)C2` as the compound, how does the “Percent Effect” value read?
The value was 5.956%.

`COCCCN1CC2(CCN(Cc3cc(C(C)C)no3)CC2)CC1=O` was tested. Which “Percent Effect” value did it give?
Its value is -15.73%.

With `C[S+]([O-])c1nncn1CCc1ccccc1` (centres undefined) as the compound, how does the “Percent Effect” value read?
Its value is -4.603%.

For `CCN(CC)C1CCN(C(=O)c2cc(-n3cccn3)ccc2Cl)CC1`, which “Percent Effect” value is on record?
Its value is 93.46%.

How did the “Percent Effect” value turn out when `CCc1[nH]ncc1C(=O)N1CCCC(n2cccn2)C1` (centres undefined) was run?
The value was -0.4405%.

With `CC(C)Oc1ncnc2c1CCN(Cc1cccs1)CC2` as the compound, how does the “Percent Effect” value read?
The value was 10.07%.

How did the “Percent Effect” value turn out when `Cn1ncc2c1CN(C(=O)Cc1ccccn1)CC2COCC1CC1.O=C(O)C(F)(F)F.O=C(O)C(F)(F)F` (centres undefined) was run?
The value was -6.419%.

For `O=C(COCC1CC1)NCC(c1ccccc1)N1CCc2sccc2C1` (centres undefined), which “Percent Effect” value is on record?
The value was 1.717%.

For `Cc1nc(N2CCC3(CCCN(CCO)C3=O)C2)c2sccc2n1` (centres undefined), which “Percent Effect” value is on record?
Its value is -11.1%.

`CN(C)[C@@H]1CN(C(=O)c2cc3cccc(F)c3[nH]2)C[C@H]1O` was tested. Which “Percent Effect” value did it give?
Its value is 116.9%.

Which “Percent Effect” value does the source give for `COCc1nnc(C(=O)N2CCC(N3CCCCC3)CC2)o1` here?
Its value is 90.19%.

`O=C(Nc1nc(-c2ccccc2)ns1)N1CCN(C(=O)C2CC2)CC1` was tested. Which “Percent Effect” value did it give?
The value was -11.4%.

With `CCCc1cc(C(=O)N(C)Cc2cnn(-c3cccc(OC)c3)c2)[nH]n1` as the compound, how does the “Percent Effect” value read?
Its value is 1.853%.

How did the “Percent Effect” value turn out when `O=C(c1ccc(N2CCCCCC2)nn1)N1CCc2ccccc21` was run?
The value was 130.8%.

How did the “Percent Effect” value turn out when `Cc1cc(C)nc(Nc2cc(C3CCCN(C)C3)nc(C)n2)n1.O=CO` (centres undefined) was run?
The value was -14.01%.
